PubChem BioAssay (EPA / NIEHS)
Active and inactive are the calls of the source. How the source made its calls: active means hit-call score of the fitted dose curve at least 0.9, where 1 is the maximum; inactive means score below 0.9.

read-out: JUN Transcription Factor, JUN (gene 3725); assay: LTEA_HepaRG_JUN: Life Technologies and Expression Analysis (LTEA) Assay for JUN Transcription Factor using HepaRG (AID 2283513); details: mRNA level, 48 h; actives raise or lower the signal
Description: LTEA_HepaRG is a cell based, multiplexed-readout assay that uses HepaRG, a human liver cell line, with measurements taken at 48 hours after chemical dosing on a 96-well plate.LTEA_HepaRG_JUN is one of 102 assay component(s) measured in the LTEA HepaRG cell culture assay. It is a marker of Cell proliferation, survival, death.Data from the assay component LTEA_HepaRG_JUN was analyzed into 1 endpoint. This assay endpoint, LTEA_HepaRG_JUN, was analyzed with bidirectional fitting relative to DMSO as the negative control and baseline of activity. Using a type of inducible reporter, measures of mRNA induction for gain or loss-of-signal activity can be used to understand regulation of transcription factor activity. To generalize the intended target to other relatable targets, this assay endpoint is annotated to the dna binding intended target family, where the subfamily is basic leucine zipper.
A total of 1060 chemcials from the ToxCast library were tested in eight-point concentration-response experiments. Cell culture and cytotoxicity assays were conducted at Thermo Fisher Scientific's Custom Services facility (Madison, WI). A single lot of human HepaRG cells (Thermo Fisher Scientific, Frederick, MD) was used for the cell culture experiments. 96-well format collagen type I coated plates of human HepaRG cells were prepared using established methods. Briefly, cryopreserved HepaRG cells were thawed, plated at a density of approximately 100,000 cells/well in HepaRG Thaw, Plate, and General Purpose media (HPRG770, Thermo Fisher Scientific), and incubated for 48 hours. 0.5% DMSO was selected as vehicle control to balance the requisite need of DMSO in HepaRG cultures to maintain differentiation (for example, baseline metabolism, proportions of hepatocytes vs. cholangiocytes), while enabling further hepatic receptor pathway activation (for example, PXR and CAR) in response to chemical exposure. 48 hours after plating, the culture medium was replaced with HepaRG Serum-Free Incudtion Media. Cells were exposed to each test chemical in duplicate and maintained in CO2 incubators for another 48 hours. Chemical plates were thawed to room temperature and 200x concentrations of treatment groups were prepared. 8-point conentration-reponse curves were made with the highest exposure at 100 uM, followed by half-log dilutions, all in 0.5% DMSO. Each test plate contained variouse controls, induction positive controls (1mM phenobarbital), cytotoxicity positive controls ([…] aflatoxin B1), vehicle controls (0.5% DMSO), and total lysis controls (0.5% DMSO). Cell morphology images were taken using an Essen IncuCyte FLR automated microscope, with six 96-well plates imaged in about 24 minutes. Images were captured and exported and JPEG files. Spent culture media was transfered to black-well plates for the LDH assay, and remaining media was sorted at -80 C for later use. Cells were treated with RLT buffer and frozen until shipped for gene expression analysis. Total RNA was isolated from the cell suspension in 75 uL of Buffer RLT (Qiagen, Germantown, MD 20874) by Quintiles/Expression Analysis (Durham, NC) using a custom isolation procedure. Total RNA from each plate well was transferred to a preamplification plate. Fluidigm's 96.96 Dynamic ArrayTM (Fluidigm, Amsterdam, the Netherlands) technology was used for gene expression analyses by quantitative reverse transcription polymerase chain reaction (qRT-PCR, performed by Quintiles/Expression Analysis, Durham, NC)89. Standard TaqManTM Assays (Applied Biosystems/ThermoFisher Scientific, Foster City, CA) were used to assess the expression of 93 genes selected based on their selectivity and sensitivity to important hepatic receptors known to be modulated by environmental chemicals; importance in human hepatocyte functionality; and hepatotoxicity. […]

Compound	outcome	AC50
O=C1CCCCC1	inactive	
COc1ccc(C(=O)Nc2nc3ccccc3c(NCc3ccccc3)c2C#N)cc1	inactive	
CC(C)COC(=O)CCCCC(=O)OCC(C)C	inactive	
CCCCC(CC)CO (stereo not given)	inactive	
CSc1ccc(Oc2ccc(S(N)(=O)=O)cc2CN(C)C)cc1C	inactive	
CCCCCCCC(=O)OC	inactive	
CS(=O)(=O)c1ccc([C@@H](C[C@H]2CCC(=O)C2)C(=O)Nc2cnccn2)cc1Cl		1.43 µM (active)
CC(C)c1cccc(C(C)C)c1NC(=O)NS(=O)(=O)c1cc(C(C)(C)O)co1	inactive	
CCC(C)N(C)C(=O)c1cc2ccccc2c(-c2ccccc2Cl)n1 (stereo not given)	inactive	
CC(=O)O	inactive	
COC(=O)[C@H]1[C@H]2C[C@@H]3c4[nH]c5cc(OC)ccc5c4CCN3C[C@H]2C[C@@H](OC(=O)c2cc(OC)c(OC)c(OC)c2)[C@@H]1OC		8.38 µM (active)
CN(C)C(=O)NC1(c2ccccc2)CCN(CC[C@@]2(c3ccc(F)c(F)c3)CN(C(=O)c3ccccc3)CCO2)CC1	inactive	
CN(C)CCCN1c2ccccc2Sc2ccc(Cl)cc21		94 µM (active)
N[C@@H](Cc1c[nH]c2ccccc12)C(=O)O	inactive	
CCc1cc(C2=C(C(=O)O)N(c3ccccc3C(F)(F)F)S(=O)(=O)c3ccccc32)cc2c1OCO2	inactive	
CC(C)(O)c1ccc(CNC(=O)c2cccnc2Oc2ccc(F)cc2)cc1	inactive	
C=CCCCCCCCCCCCC	inactive	
C/C=C/c1ccc(OC)cc1	inactive	
CC(C)c1cccc(C(C)C)c1	inactive	
O=[Si]=O	inactive	

Compound	outcome	AC50
O=Cc1ccccc1C=O	inactive	
CC(=O)CC(c1ccccc1)c1c(O)c2ccccc2oc1=O (stereo not given)	inactive	
CCCC[C@H]1CN(CC2CCOCC2)C(=O)OC12CCN(C1(C)CCN(C(=O)c3c(C)ncnc3C)CC1)CC2	inactive	
O=C(O)CN(CC(=O)O)CC(=O)O	inactive	
CCCCc1nc2cccnc2n1Cc1ccc(-c2ccccc2-c2nnn[nH]2)cc1	inactive	
Cc1ccc(-c2cc(C(F)(F)F)nn2-c2ccc(S(N)(=O)=O)cc2)cc1		83.4 µM (active)
O=C1OC(c2ccc(O)cc2)(c2ccc(O)cc2)c2ccccc21	inactive	
CC(=O)S[C@H](C(=O)N[C@H]1Cc2ccccc2[C@H]2CCC[C@@H](C(=O)O)N2C1=O)C(C)C	inactive	
Cc1cc(SC2=C(O)C[C@@](CCc3ccc(N)cc3)(C(C)C)OC2=O)c(C(C)(C)C)cc1CO	inactive	
CN(C)C(=O)NC1(c2ccccc2)CCN(CCC[C@]2(c3ccc(Cl)c(Cl)c3)CCCN(C(=O)c3ccccc3)C2)CC1		20.2 µM (active)
CCCCOC(=O)CCCCC(=O)OCCCC	inactive	
NC=O	inactive	
CCCCCCCCCCCCCCOS(=O)(=O)O	inactive	
CCCCCCCCCCCCCCCCO	inactive	
O=C(O)c1[nH]n(-c2ccc(S(=O)(=O)O)cc2)c(=O)c1N=Nc1ccc(S(=O)(=O)O)cc1	inactive	
CCCCCCC(CCCCCCCCCCC(=O)OCC(COC(C)=O)OC(C)=O)OC(C)=O (stereo not given)	inactive	
CCN(CC)CCOc1ccc(C(=C(Cl)c2ccccc2)c2ccccc2)cc1		66.2 µM (active)
CC(COCC(C)OC(=O)c1ccccc1)OC(=O)c1ccccc1 (stereo not given)	inactive	
CC(N)=O	inactive	
CC1(C)C(=O)NC(=O)N1CO	inactive	
